Hit rate of the full screen: of about 5,500 compounds, about 2,000 (36%) were called active. Not shown: some 18% with an inconclusive outcome. Rule as the data show it: active = normalized growth mostly below about 0.91 (no sharp cut-off); inconclusive = no clear call, values can overlap the other calls; inactive = mostly above about 0.92. Some of the results follow.
Experiment: chemical genetic growth profiling, strain panel (AID 1159580);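 also: tested at 20 µM; growth read once vehicle control cultures reached saturation at 30 °C; 1 = growth at the plate median or of vehicle wells; lower values mean less growth of the strain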
Conditions: growth OD

Measured: normalized growth

COc1ccc2c3c([nH]c2c1)C(C)=NCC3
inactive: S. cerevisiae deletion strains, locus YKL009W, strain mrt4, stronger effect = lower value 1.02 | S. cerevisiae deletion strains, locus YKL068W, stronger effect = lower value 0.999 | S. cerevisiae deletion strains, locus YKL085W, strain MDH1 (second series), stronger effect = lower value 0.996 | S. cerevisiae deletion strains, locus YKL085W, strain MDH1, stronger effect = lower value 0.996 | S. cerevisiae deletion strains, locus YKL160W, strain elf1, stronger effect = lower value 1.01 | S. cerevisiae deletion strains, locus YKL190W, strain CNB1, stronger effect = lower value 1.01 | S. cerevisiae deletion strains, locus YKR001C, strain vps1, stronger effect = lower value 0.975 | S. cerevisiae deletion strains, locus YKR026C, strain gcn3, stronger effect = lower value 1.01 | S. cerevisiae deletion strains, locus YKR091W, strain srl3, stronger effect = lower value 0.999 | S. cerevisiae deletion strains, locus YLL001W, strain dnm1, stronger effect = lower value 1.01 | S. cerevisiae deletion strains, locus YLL026W, stronger effect = lower value 0.987 | S. cerevisiae deletion strains, locus YLL041C, strain sdh2, stronger effect = lower value 1.01 | S. cerevisiae deletion strains, locus YLR027C, strain aat2, stronger effect = lower value 1 | S. cerevisiae deletion strains, locus YLR039C, strain RIC1, stronger effect = lower value 1.02 | S. cerevisiae deletion strains, locus YLR058C, strain SHM2, stronger effect = lower value 1.01 | S. cerevisiae deletion strains, locus YLR102C, strain apc9, stronger effect = lower value 0.987 | S. cerevisiae deletion strains, locus YLR113W, strain HOG1, stronger effect = lower value 0.993 | S. cerevisiae deletion strains, locus YLR221C, strain rsa3, stronger effect = lower value 1 | S. cerevisiae deletion strains, locus YLR258W, strain gsy2, stronger effect = lower value 0.999 | S. cerevisiae deletion strains, locus YLR262C, strain YPT6 (second series), stronger effect = lower value 0.983 | S. cerevisiae deletion strains, locus YLR262C, strain YPT6, stronger effect = lower value 1.03 | S. cerevisiae deletion strains, locus YLR268W, strain sec22, stronger effect = lower value 0.979 | S. cerevisiae deletion strains, locus YLR320W, strain mms22, stronger effect = lower value 0.988 | S. cerevisiae deletion strains, locus YLR330W, strain CHS5, stronger effect = lower value 1 | S. cerevisiae deletion strains, locus YLR342W, strain FKS1 (second series), stronger effect = lower value 1.01 | S. cerevisiae deletion strains, locus YLR342W, strain FKS1, stronger effect = lower value 0.972 | S. cerevisiae deletion strains, locus YLR357W, strain rsc2, stronger effect = lower value 0.991 | S. cerevisiae deletion strains, locus YLR370C, strain arc18, stronger effect = lower value 1 | S. cerevisiae deletion strains, locus YLR371W, strain rom2, stronger effect = lower value 0.976 | S. cerevisiae deletion strains, locus YLR384C, strain iki3, stronger effect = lower value 1 | S. cerevisiae deletion strains, locus YLR418C, strain cdc73, stronger effect = lower value 0.98 | S. cerevisiae deletion strains, locus YML016C, strain PPZ1, stronger effect = lower value 1 | S. cerevisiae deletion strains, locus YML032C, strain rad52, stronger effect = lower value 0.993 | S. cerevisiae deletion strains, locus YML120C, strain ndi1, stronger effect = lower value 0.986 | S. cerevisiae deletion strains, locus YML124C, strain tub3, stronger effect = lower value 0.987 | S. cerevisiae deletion strains, locus YMR058W, strain fet3, stronger effect = lower value 1.02 | S. cerevisiae deletion strains, locus YMR078C, strain ctf18, stronger effect = lower value 0.996 | S. cerevisiae deletion strains, locus YMR125W, strain sto1, stronger effect = lower value 1 | S. cerevisiae deletion strains, locus YMR129W, stronger effect = lower value 0.981 | S. cerevisiae deletion strains, locus YMR205C, strain PFK2, stronger effect = lower value 1.01 | S. cerevisiae deletion strains, locus YMR223W, strain ubp8, stronger effect = lower value 0.99 | S. cerevisiae deletion strains, locus YMR231W, strain pep5, stronger effect = lower value 0.999 | S. cerevisiae deletion strains, locus YMR263W, strain SAP30, stronger effect = lower value 1.01 | S. cerevisiae deletion strains, locus YMR307W, strain GAS1, stronger effect = lower value 1.04 | S. cerevisiae deletion strains, locus YNL067W, strain RPL9B, stronger effect = lower value 0.999 | S. cerevisiae deletion strains, locus YNL071W, strain lat1, stronger effect = lower value 1 | S. cerevisiae deletion strains, locus YNL128W, strain TEP1, stronger effect = lower value 1.01 | S. cerevisiae deletion strains, locus YNL153C, strain GIM3, stronger effect = lower value 0.997 | S. cerevisiae deletion strains, locus YNL183C, strain NPR1, stronger effect = lower value 0.934 | S. cerevisiae deletion strains, locus YNL209W, strain ssb2, stronger effect = lower value 1 | S. cerevisiae deletion strains, locus YNL233W, strain BNI4, stronger effect = lower value 0.999 | S. cerevisiae deletion strains, locus YNL248C, strain rpa49, stronger effect = lower value 1 | S. cerevisiae deletion strains, locus YNL250W, strain rad50, stronger effect = lower value 0.983 | S. cerevisiae deletion strains, locus YNL271C, strain bni1, stronger effect = lower value 0.984 | S. cerevisiae deletion strains, locus YNL298W, strain CLA4, stronger effect = lower value 0.971 | S. cerevisiae deletion strains, locus YNL307C, strain MCK1, stronger effect = lower value 0.987 | S. cerevisiae deletion strains, locus YNL322C, strain KRE1 (second series), stronger effect = lower value 1 | S. cerevisiae deletion strains, locus YNL322C, strain KRE1, stronger effect = lower value 1.01 | S. cerevisiae deletion strains, locus YNR049C, strain mso1, stronger effect = lower value 0.999 | S. cerevisiae deletion strains, locus YNR052C, strain pop2, stronger effect = lower value 0.989 | S. cerevisiae deletion strains, locus YOL006C, strain TOP1, stronger effect = lower value 1.02 | S. cerevisiae deletion strains, locus YOL012C, strain htz1 0.706 | S. cerevisiae deletion strains, locus YOL147C, strain pex11, stronger effect = lower value 0.99 | S. cerevisiae deletion strains, locus YOR001W, strain rrp6, stronger effect = lower value 1.01 | S. cerevisiae deletion strains, locus YOR061W, strain CKA2, stronger effect = lower value 1 | S. cerevisiae deletion strains, locus YOR069W, strain VPS5, stronger effect = lower value 1.01 | S. cerevisiae deletion strains, locus YOR070C, strain gyp1, stronger effect = lower value 0.991 | S. cerevisiae deletion strains, locus YOR080W, strain dia2, stronger effect = lower value 0.997 | S. cerevisiae deletion strains, locus YOR083W, strain WHI5, stronger effect = lower value 0.991 | S. cerevisiae deletion strains, locus YOR106W, strain vam3, stronger effect = lower value 1.01 | S. cerevisiae deletion strains, locus YOR136W, strain idh2, stronger effect = lower value 0.983 | S. cerevisiae deletion strains, locus YOR144C, strain elg1, stronger effect = lower value 0.983 | S. cerevisiae deletion strains, locus YOR184W, strain ser1, stronger effect = lower value 0.994 | S. cerevisiae deletion strains, locus YOR231W, strain MKK1, stronger effect = lower value 0.987 | S. cerevisiae deletion strains, locus YOR265W, strain rbl2, stronger effect = lower value 1 | S. cerevisiae deletion strains, locus YOR270C, strain vph1, stronger effect = lower value 0.997 | S. cerevisiae deletion strains, locus YOR290C, strain snf2, stronger effect = lower value 1.01 | S. cerevisiae deletion strains, locus YOR316C, strain cot1, stronger effect = lower value 0.987 | S. cerevisiae deletion strains, locus YPL051W, strain arl3, stronger effect = lower value 0.999 | S. cerevisiae deletion strains, locus YPL055C, strain LGE1, stronger effect = lower value 1.03 | S. cerevisiae deletion strains, locus YPL078C, strain atp4, stronger effect = lower value 1 | S. cerevisiae deletion strains, locus YPL106C, strain sse1, stronger effect = lower value 0.991 | S. cerevisiae deletion strains, locus YPL240C, strain hsp82, stronger effect = lower value 0.996 | S. cerevisiae deletion strains, locus YPL241C, strain CIN2, stronger effect = lower value 1 | S. cerevisiae deletion strains, locus YPL256C, strain CLN2, stronger effect = lower value 0.976 | S. cerevisiae deletion strains, locus YPR119W, strain clb2, stronger effect = lower value 0.995 | S. cerevisiae deletion strains, locus YPR141C, strain kar3, stronger effect = lower value 0.984 | S. cerevisiae deletion strains, locus YPR163C, strain tif3, stronger effect = lower value 0.99 | S. cerevisiae deletion strains, locus YPR167C, strain met16, stronger effect = lower value 0.991 | S. cerevisiae deletion strains, strain wtn01, stronger effect = lower value 0.977 | S. cerevisiae strains, strain wild type, stronger effect = lower value 1.01

Reference: PubChem BioAssay AID1159580 (chemical genetic matrix, 2015)
